PubChem BioAssay

Molecular target: Streptavidin (Streptomyces avidinii) (UniProt P22629)
Assay: compounds binding control protein streptavidin – biophysical, small-molecule microarray, 635/667 nm fluorescence, artefact control for SMM compound annotation, primary screen (AID 1147);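 note: signal reflects streptavidin binding to arrayed compounds as a control protein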
Conditions: higher = more signal

Sequence of Streptavidin (Streptomyces avidinii) (P22629 whole entry, looked up): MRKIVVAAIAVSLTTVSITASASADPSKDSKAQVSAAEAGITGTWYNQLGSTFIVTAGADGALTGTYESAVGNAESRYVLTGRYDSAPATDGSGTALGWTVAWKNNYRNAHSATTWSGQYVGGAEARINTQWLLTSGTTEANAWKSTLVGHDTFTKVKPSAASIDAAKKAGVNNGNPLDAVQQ

| Compound | composite z-score |
| --- | --- |
| N#Cc1ccc(NN2C(C(O)CCc3ccccc3)C=CC3C(=O)N(c4ccccc4)C(=O)C32)cc1 (stereo not given) | 0.79 |
| Cc1ccc(S[C@]2(C(=O)NC3CC3)CC(=O)N(Cc3cc(C(F)(F)F)cc(C(F)(F)F)c3)[C@@H]2c2ccc(CO)cc2)cc1 | -0.103 |
| C#CCCCON=C1C[C@@H](O)[C@@H](O)[C@@H]2[C@@H]3C(=O)N(Cc4ccc5c(c4)OCO5)C(=O)[C@@H]3CC[C@@H]12 | 0.571 |
| Cc1ccc(S(=O)(=O)N2[C@@H](c3ccccc3)C(C(=O)O)=CC[C@H]2c2ccccc2)cc1 | 0.263 |

Tested on: not listed separately
Assay: probe aInhba binding on compound microarray – biochemical, small-molecule microarray, 635/667 nm fluorescence, primary screen (AID 1148);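 note: score merges 667nm spot fluorescence with signal-to-noise for antibody binding to printed compounds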
Conditions: higher = more signal

| Compound | composite z-score |
| --- | --- |
| COc1cc(CO)cc(I)c1O[C@H]1C=C(C(=O)NCCO)C[C@@H](N(CC2CCCCC2)C(=O)c2cc3ccccc3oc2=O)[C@@H]1O | -0.0332 |
| C=C(CCCC)/C(=C/C[C@@H](OC(=O)c1ccncc1)c1cccc(OCCO)c1)c1cc(C(=O)OC)ccc1OC | 0.0852 |
| C=CCC(OC(C)=O)[C@@H]1[C@@H](N(Cc2ccc(-c3ccccc3)cc2)C(=O)c2ccc(-c3ccccc3)cc2)c2cc(OCCCO)ccc2N1C(=O)Cc1ccc(OC)cc1 (stereo not given in full) | -0.0774 |
| CC(=O)NCCCC[C@@H]1NC(=O)[C@H]2C[C@@H](C(=O)NCCCCCCN(C)C)[C@@H](c3ccc(O)cc3)N2C1=O | 1.12 |
| Cc1ccc(S[C@]2(C(=O)NC(C)C)CC(=O)N(C3Cc4ccccc4C3)[C@@H]2c2ccc(CO)cc2)cc1 | -0.32 |
| Cc1ccc(N2C(=O)c3ccccc3[C@](C)(C(=O)NCC(C)C)[C@@H]2c2ccc(CO)cc2)nc1 | -0.147 |
| [N-]=[N+]=NCc1ccccc1C[C@]1(C(=O)N2CCCCC2)N=C(c2ccc(OCCCO)cc2)O[C@H]1c1ccccc1CN=[N+]=[N-] | 0.233 |
| C=C(CCCC)/C(=C/C[C@H](OC(=O)c1ccncc1)c1cccc(OCCO)c1)c1cc(C(=O)OC)ccc1OC | -0.0695 |
| O=C(CS)NCCCCCCNC(=O)[C@@H]1C[C@@H]2C(=O)N[C@@H](Cc3ccccc3)C(=O)N2[C@@H]1c1ccc(O)cc1 | 0.0503 |
| C=C(CCCC)C(=O)CC[C@@H](OC(=O)c1cccnc1)c1cccc(OCCO)c1 | -0.0762 |
| COc1ccc([C@H]2C[C@H]3C(Br)=C[C@]2(OC)C(=O)[C@]32CO2)cc1 | -0.128 |
| C=C(C(=O)CC[C@H](OC(=O)c1ccccc1-c1ccccc1C(=O)O)c1ccc(CO)o1)C(C)C | -0.0933 |
| C#CCCCON=C1C[C@@H](O)[C@@H](O)[C@@H]2[C@@H]3C(=O)N(Cc4ccc5c(c4)OCO5)C(=O)[C@@H]3CC[C@H]12 | -0.261 |
| COC(=O)c1ccc(C#CC(NP(=O)(c2ccccc2)c2ccccc2)c2ccccc2)cc1 (stereo not given) | 0.103 |
| CCOC(=O)C1=CC[C@@H](c2ccc(-c3ccc(OCc4ccccc4)cc3)c(OC)c2)N(S(=O)(=O)c2ccc(C)cc2)[C@H]1c1ccccc1 | 0.119 |
| CC(c1ccccc1)C(O)C1C=CC2C(=O)N(C)C(=O)C2N1N(c1ccccc1)c1ccccc1 (stereo not given) | 0.153 |
| C=C[C@H](OC)[C@@H](OC(=O)Nc1ccc(SC)cc1)c1ccc(O)c(F)c1 | -0.0695 |
| C=C(CCCC)C(=O)CC[C@@H](OC(C)=O)c1ccccc1OCCO | -0.024 |

| Compound | composite z-score |
| --- | --- |
| CC(=O)NCCCC[C@@H]1NC(=O)[C@H]2C[C@@H](C(=O)NCCCCCCN(C)C)[C@@H](c3cccc(OCCO)c3)N2C1=O | 0.222 |
| CCCC=C(CCC)[C@@H](NS(=O)(=O)c1cccc(C(F)(F)F)c1)c1ccc(C(=O)OC)cc1 | 1.43 |
| O=C(NCc1ccccc1)[C@@]1(Cc2ccccc2)COC(c2ccc(OCCCO)cc2)=N1 | -0.0087 |
| [N-]=[N+]=NCc1ccccc1[C@H]1OC(c2ccc(OCCCO)cc2)=N[C@@]1(Cc1ccccc1N=[N+]=[N-])C(=O)NCc1ccccc1 | 0.671 |
| NC(=O)NCC#Cc1ccc2c(c1)[C@]1(C(=O)N2)[C@H](C(=O)N2CCCCCCC2)[C@H]2C(=O)O[C@H](c3ccccc3)[C@H](c3ccccc3)N2[C@@H]1c1ccccc1OCCO | 2.01 |
| C#CCNC(/C=C/c1ccccc1)CO (stereo not given) | -0.0846 |
| O=C1C2C=CC(C(O)C(c3ccccc3)c3ccccc3)N(Nc3ccc([N+](=O)[O-])cc3)C2C(=O)N1c1ccccc1 (stereo not given) | 0.0183 |
| C=C(CCCC)/C(=C/C[C@@H](OC(=O)c1ccncc1)c1ccc(CO)o1)c1cnc2ccccc2c1 | 0.461 |
| CCc1cccc(NC(=O)O[C@H]2[C@H](OC(=O)Nc3ccccc3)[C@@H](OC(=O)Nc3ccccc3)[C@@H](OC)O[C@@H]2CO)c1 | 0.0785 |
| C=CC[C@]1(C(=O)N2CCCCC2)N=C(c2ccc(OCCCO)cc2)O[C@H]1c1ccccc1N=[N+]=[N-] | 0.0355 |
| C#C[C@H](O[Si](C#Cc1ccccc1)(C(C)C)C(C)C)c1ccccc1 | -0.242 |
| CCOC(=O)C1=CC[C@@H](c2ccccc2)N(S(=O)(=O)c2ccc(C)cc2)[C@H]1C | -0.153 |
| O=C(N1CCCCC1)[C@@]1(CCS(=O)(=O)c2ccccc2)N=C(c2ccc(OCCCO)cc2)O[C@H]1c1ccccc1 | -0.0112 |
| CC(C)(C)OC(=O)CC[C@]1(C(=O)N2CCCCC2)N=C(c2ccc(OCCCO)cc2)O[C@H]1c1ccccc1 | -0.0112 |
| N#Cc1ccc(NN2C(C(O)CCc3ccccc3)C=CC3C(=O)N(c4ccccc4)C(=O)C32)cc1 (stereo not given) | 0.194 |
| Cc1ccc(S[C@]2(C(=O)NC3CC3)CC(=O)N(Cc3cc(C(F)(F)F)cc(C(F)(F)F)c3)[C@@H]2c2ccc(CO)cc2)cc1 | -0.128 |
| C#CCCCON=C1C[C@@H](O)[C@@H](O)[C@@H]2[C@@H]3C(=O)N(Cc4ccc5c(c4)OCO5)C(=O)[C@@H]3CC[C@@H]12 | -0.0245 |
| Cc1ccc(S(=O)(=O)N2[C@@H](c3ccccc3)C(C(=O)O)=CC[C@H]2c2ccccc2)cc1 | 0.0631 |
